LmPK inhibitor: qHTS Assay for Inhibitors of Leishmania Mexicana Pyruvate Kinase (LmPK); Q27686; purified LmPK, Kinase-Glo ATP luminescence, 1 h; Potency, µM (doses to about 57.5 µM), inactives show at the top dose activity change, negative = inhibition, usual class: inhibitors; 0.37% of 290,000 active
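Kinase-Glo luminescence read after 1 h RT reaction of 0.1 nM LmPK with 0.5 mM PEP and 0.1 mM ADP. Activity scaled between uninhibited and enzyme-free controls.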
Giardia FBPA inh-1: qHTS Assay for Inhibitors of Fructose-1,6-bisphosphate Aldolase from Giardia Lamblia. 0.71% of 290,000 active. Potency, µM (titrated, usually from 59.6 µM), for the others: at the highest dose activity, negative = inhibition, usual class: inhibitors. purified Giardia FBPA; note: nearly all actives have a fitted effect of over 55% in size
Target sequence (A8B2U2 whole entry, looked up): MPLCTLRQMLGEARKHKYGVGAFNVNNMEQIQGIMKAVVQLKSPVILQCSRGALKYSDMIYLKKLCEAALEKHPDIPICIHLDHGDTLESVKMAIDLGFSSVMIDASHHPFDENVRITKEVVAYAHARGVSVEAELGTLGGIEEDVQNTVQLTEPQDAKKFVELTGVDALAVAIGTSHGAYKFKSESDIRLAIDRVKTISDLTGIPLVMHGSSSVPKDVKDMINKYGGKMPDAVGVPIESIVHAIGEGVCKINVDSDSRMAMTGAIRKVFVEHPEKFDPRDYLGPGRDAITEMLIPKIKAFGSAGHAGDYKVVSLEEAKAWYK
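40 nM FBPA preincubated 10 min at RT with compound (up to 57.5 uM final), then substrate plus GAPDH/TPI/NAD/arsenate coupling and diaphorase/resazurin added. Fluorescence read after 20 min at RT, 525/598 nm.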
RE007 growth inh: qHTS Assay for Inhibitors of the HIV-1 protein Vpr. S. pombe RE007 Vpr strain, BacTiter-Glo ATP luminescence, 24 h. Potency, µM (series often up to 92.2 µM), for the others: at the highest dose activity change, negative = less growth, usual class: inhibitors. 0.21% of 360,000 active. AID 651644, 2012; active = well fitted falling curve with a large enough effect; inconclusive = small, poorly fitted or top-dose-only effect; inactive = no such curve, though single readings can be large or run the other way; note: nearly all actives have a fitted effect of over 50% in size
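Fission yeast RE007 carrying one integrated HIV-1 vpr copy, seeded at OD 0.01 in PMG+AL medium with 23 nL pinned compound. Grown 24 h at 30 degrees; viability read by BacTiter-Glo luminescence after 5 min.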
Tb PYK inh: qHTS of Trypanosoma Brucei Inhibitors | TbPYK enzyme, Kinase-Glo Plus ATP luminescence, 45 min | Potency, µM (titrated, usually from 76.8 µM), for the others: top-dose activity, negative = inhibition, actives largely listed as inhibitors | 0.12% of 410,000 active | AID 624173, 2012; note: nearly all actives have a fitted effect of over 50% in size
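Assay buffer: 50 mM TEA pH 7.2, 100 mM KCl, 10 mM MgCl2, 0.05% BSA, 0.01% Tween-20. Pyruvate kinase from T. brucei plus substrate met compound, then ADP (130 uM final). Luminescence was read post 45 min RT.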
Giardia growth: qHTS Assay for Inhibitors of Fructose-1,6-bisphosphate Aldolase from Giardia Lamblia: Giardia lamblia growth inhibition | AID 2785, 2010 | 5% of 1,500 active | Potency, µM (doses to about 57.5 µM), inactives show at the top dose activity change, negative = inhibition, most hits filed as inhibitors | Giardia lamblia trophozoite growth inhibition | shares compounds with Giardia FBPA inh-1;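 note: trophozoites exposed to compound for 48 h at 37 °C; nearly all actives have a fitted effect of over 70% in size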
Mammal cell tox: qHTS Assay for Inhibitors of Fructose-1,6-bisphosphate Aldolase from Giardia Lamblia: Mammalian cellular toxicity; mammalian cell viability counter-screen, qHTS; 4% of 1,500 active; Potency, µM (highest dose often 57.5 µM), inactives show at the highest dose viability change, negative = toxicity, actives largely listed as inhibitors; shares compounds with Giardia FBPA inh-1;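 note: Chinese hamster ovary cells used as mammalian cytotoxicity surrogate; viability measured as cellular ATP by luminescence; compound exposure lasted 48 h before reading; nearly all actives have a fitted effect of over 60% in size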
Giardia FBPA inh-2: qHTS Assay for Inhibitors of Fructose-1,6-bisphosphate Aldolase from Giardia Lamblia: Primary screen confirmation; shares compounds with Giardia FBPA inh-1; purified Giardia aldolase enzyme activity, qHTS; Potency, µM (top dose mostly 57.5 µM), without a hit: top-dose activity change, negative = inhibition, hits mostly inhibitors; 5% of 1,500 active; AID 2787, 2010; note: nearly all actives have a fitted effect of over 45% in size
Rabbit aldolase: qHTS Assay for Inhibitors of Fructose-1,6-bisphosphate Aldolase from Giardia Lamblia: Rabbit FBPA Selectivity | shares compounds with Giardia FBPA inh-1 | Rabbit muscle FBPA enzyme inhibition, selectivity counter-screen | Potency, µM (doses to about 57.5 µM), inactives show at the highest dose activity, negative = inhibition, actives largely listed as inhibitors | 4% of 1,500 active; note: nearly all actives have a fitted effect of over 60% in size
Target sequence (P00883 whole entry, looked up): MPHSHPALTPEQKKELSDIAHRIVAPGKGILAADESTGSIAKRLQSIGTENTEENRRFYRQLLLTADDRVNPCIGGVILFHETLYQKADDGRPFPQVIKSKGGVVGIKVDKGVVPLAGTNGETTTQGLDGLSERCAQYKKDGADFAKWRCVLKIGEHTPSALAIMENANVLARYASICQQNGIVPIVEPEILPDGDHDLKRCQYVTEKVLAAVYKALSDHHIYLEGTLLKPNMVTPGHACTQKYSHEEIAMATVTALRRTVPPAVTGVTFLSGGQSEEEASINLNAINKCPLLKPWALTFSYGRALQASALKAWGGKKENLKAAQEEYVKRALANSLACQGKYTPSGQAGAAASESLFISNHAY
GAPDH counter: qHTS Assay for Inhibitors of Fructose-1,6-bisphosphate Aldolase from Giardia Lamblia: Coupling assay counterscreen confirmation | shares compounds with Giardia FBPA inh-1 | GAPDH coupling enzyme counterscreen, biochemical, qHTS | 6% of 1,500 active | Potency, µM (top dose mostly 57.5 µM), for the others: top-dose activity change, negative = inhibition, hits mostly inhibitors; note: nearly all actives have a fitted effect of over 55% in size
* marks the source's active call; other numbers are inactive results; ? = inconclusive; · = no result given; [ ] = remark or other dose. A selection: hits, their analogues and other compounds. The true share with any hit is near 0.95%. Unless noted, calls come from the whole dose curve; as a rule, active = well fitted curve in the direction sought with a large enough effect; inconclusive = small, poorly fitted or top-dose-only effect, or another doubt; inactive = no such curve, though single readings can be large; an effect the other way counts as inactive or inconclusive. % is set by controls: 0 for no effect and ±100 for the full control effect; potency is the fitted concentration of half-maximal effect.

SMILES	LmPK inhibitor	Giardia FBPA inh-1	RE007 growth inh	Tb PYK inh	Giardia growth	Mammal cell tox	Giardia FBPA inh-2	Rabbit aldolase	GAPDH counter
O=C(CCCn1c(=S)[nH]c2ccsc2c1=O)NCc1ccco1	-16%	16µM*	10%	-26%	-3%	-3%	-1%	2%	12%
Cc1ccc(NC(=O)N2CCCC2C(=O)NCc2ccccc2Cl)cc1 (stereo unspecified)	-6%	4%	-16%	3%	·	·	·	·	·
COCCNC(=S)NNc1ccc(Cl)c(C(=O)O)c1	8%	7.1µM*	-1%	-22%	?	4%	-8%	-4%	-7%
O=C(CN1CCN(C(=O)C2CC2)CC1)Nc1ccc(Cl)cc1F	·	·	-5%	4%	·	·	·	·	·
COC/C=C/C1=CC2=CC(=O)C(C)(OC(=O)c3cnc4ccccc4n3)C(=O)C2=CN1CCN1CCOCC1 (stereo unspecified)	-5%[11.5 µM]	16µM*	-8%	-9%	-19%	-5%	?	?	?
O=C(O)CSc1nnc(NC(=O)CN2CCOCC2)s1	-1%	5µM*	-2%	1%	-5%	0%	3%	11%	11%
Cn1c(=O)c(C(=O)Nc2ncccc2O)c(O)c2ccccc21	-13%	8.9µM*	?	3%	7%[10.4 µM]	-5%	?	?	-14%
O=C(N/N=C/c1ccc(Br)s1)c1ccco1	-4%	3%	-20%	-2%	·	·	·	·	·
Oc1c(C(Nc2nc3ccccc3s2)c2ccco2)ccc2cccnc12 (stereo unspecified)	-2%	16µM*	?	-11%	35%	?	-23%	-3%	-8%
COc1ccc(CN2CCN(Cc3ccc(C)cc3)CC2)c(OC)c1	-3%	14µM*	-13%	1%	19%	1%	3%	1%	-2%
CCCCN(CC)Cc1ccc(CNC(=S)Nc2c(C)cc(C)cc2C)o1	-1%	13µM*	-3%	-9%	26%	-14%	-10%	2%	5%
COC(=O)C1=C(O)/C(=C\c2ccc(CNC(=O)C(=O)Nc3ccc(C)cc3)o2)N=C1C	3%	?	-13%	-1%	·	·	·	·	·
O=C(NCc1ccccc1)c1ccc(/C=N/O)nc1	-4%	2%	7%	9%	·	·	·	·	·
O=C(COc1cccnc1[N+](=O)[O-])N1CCN(C(=O)c2ccco2)CC1	2%	18µM*	0%	-6%	6%[10.4 µM]	2%	-6%	8%	-2%
COc1cccc(NC(=S)Nc2ccc(O)cc2)c1	3%	18µM*	-9%	-17%	19%	2%	-24%	-15%	-19%
C=CCOc1ccccc1CN1CCCCCC1	-1%	18µM*	-20%	12%	-10%	0%	-2%	8%	3%
Cc1[nH]n(-c2ccccc2)c(=O)c1/C=N/Nc1nncc(-c2ccccc2)n1	-18%	7.9µM*	-24%	1%	?	20µM*	-16%	-3%	-8%
O=C1C(C=Nc2ccccc2O)=C(O)c2ccccc21	?	5%	?	-11%	·	·	·	·	·
COc1ccc(-c2nc3c(c(SCc4ccc(Br)cc4)n2)Cc2c(CO)cnc(C)c2O3)cc1	·	·	·	-13%	·	·	·	·	·
Cc1ccc(NC(=O)C[n+]2cc(-c3ccc(C)cc3)n3c2CCC3)cc1	4%	-5%	-9%	6%	·	·	·	·	·
CN1C(=O)CCC2(c3ccccc3)CC=C(O)C=C12 (stereo unspecified)	·	·	-5%	2%	·	·	·	·	·
COc1cc(C=NNc2ccccc2)ccc1OC(=O)c1ccccc1	·	·	35%	0%	·	·	·	·	·
COc1ccc(CCNC[C@H](O)COc2cccc(C)c2)cc1OC	·	·	·	0%	·	·	·	·	·
NC(Cc1ccccc1)c1csc(Nc2ccc(C(=O)c3ccccc3)cc2)n1 (stereo unspecified)	·	·	-10%	1%	·	·	·	·	·
COc1cc2c(cc1OC)CN(C(=O)CN1CCN(S(=O)(=O)c3ccccc3Br)CC1)CC2	1%	16µM*	-5%	0%	3%	-5%	1%	-5%	9%
SMILES	LmPK inhibitor	Giardia FBPA inh-1	RE007 growth inh	Tb PYK inh	Giardia growth	Mammal cell tox	Giardia FBPA inh-2	Rabbit aldolase	GAPDH counter
Cc1ccc(Cn2c(C3CCCN3c3nc(C)cs3)nc3cc(C(F)(F)F)ccc32)cc1 (stereo unspecified)	1%	28µM*	-16%	-1%	12%	-10%	3%	2%	12%
CC1CCCN(S(=O)(=O)c2ccc(C(=O)Nc3nnc(C4=COCCO4)o3)cc2)C1 (stereo unspecified)	5%	28µM*	·	·	-3%	14%	11%	10%	15%
CN(C)c1ccc(N/C=C/C(=O)C(C)(C)C)cc1	-6%	14µM*	0%	-18%	?	-17%	-49%	?	-21%
Cc1ccc(S(=O)(=O)Nc2ncccn2)cc1	2%	22µM*	1%	-2%	-7%	21%	5%	18%	6%
O=C(C1CCCN(Cc2ccccc2F)C1)N1CCCCC1 (stereo unspecified)	-3%	13µM*	-13%	24%	-3%[10.4 µM]	-6%	4%	12%	12%
COc1ccc(-n2nnnc2SCC(=O)c2ccc(O)c(O)c2)cc1	5%	?	6%	-6%	-3%[38.3 µM]	?	-25%	-11%	-32%
O=C(Nc1nnc(C2=COCCO2)o1)c1ccc(S(=O)(=O)N2CCOCC2)cc1	6%[11.5 µM]	20µM*	11%	6%	?	-5%	3%	5%	6%
COc1ccc(-n2nc3c(c2NC(=O)CCCl)CSC3)cc1	-8%	1%	-18%	4%	·	·	·	·	·
O=C(O)C1C2C=CC(O2)C1C(=O)NCc1ccc2c(c1)OCO2 (stereo unspecified)	0%	11%	-27%	1%	·	·	·	·	·
COc1cc(OC)c(-c2c3cc(O)c(=O)cc-3oc3cc(O)c(O)cc23)cc1OC	-18%	?	?	-15%	·	·	·	·	·
O=C(O[C@@H]1OC2COC(=O)c3cc(O)c(O)c(O)c3-c3c(cc(O)c(O)c3O)C(=O)O[C@@H]([C@H]1O)[C@@H]2O)c1cc(O)c(O)c(O)c1	-28%	?	3%	?	-33%[38.3 µM]	-6%	?	?	?
Cn1cnc([N+](=O)[O-])c1Sc1ncccc1N	5%	18µM*	-15%	-3%	27%	3%	1%	6%	-18%

Assay outcomes deposited in PubChem BioAssay by National Center for Advancing Translational Sciences (NCATS).
